# High-throughput results as filed in PubChem BioAssay.
# Shown are actives, neighbours in structure and some others; about 6.2% of the full set was active somewhere.
# FMDV antiviral: High Throughput Screening for Foot and Mouth Disease Virus Antivirals; Potency, µM (titrated, usually from 57.9 µM), actives largely listed as inhibitors; FMDV antiviral cell-based qHTS; AID 1159524, 2015; 1.2% of 410,000 active; calls by dose curve; tested in HEK293T cells; further: read-out not given here; nearly all actives have a fitted effect of over 45% in size
# MARV entry inh: qHTS for inhibitors of binding or entry into cells for Marburg Virus; Marburg virus pseudotyped entry inhibition, cell reporter; Potency, µM (series often up to 37.8 µM), usual class: inhibitors; 1.8% of 300,000 active; calls by dose curve; tested in HEK293 cells
# HCMV antiviral: qHTS Assay for inhibitors of the human cytomegalovirus (HCMV); HFF cells, HCMV-luciferase reporter, 72 h; hits give low values; activity change, negative = inhibition, % at 57.5 µM; 4.5% of 410,000 active; AID 1259415, 2018; in the data active means activity change below about -60%; inconclusive means no clear call, values can overlap the other calls; inactive means above about -39%
#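 After 16 h attachment at 37C, HFF cells received test compound and HCMV-luciferase (1 PFU/cell); reporter luminescence read 72 h later, data normalized against buffer-only and known inhibitor Salinomycin.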
# Lassa entry inh: qHTS for Inhibitors of binding or entry into cells for Lassa Virus; Lassa virus pseudotype entry inhibition, cell reporter; Potency, µM (highest dose often 37.9 µM), hits mostly inhibitors; 1.2% of 300,000 active; calls by dose curve; tested in HEK293 cells; further: nearly all actives have a fitted effect of over 50% in size
# Numbers stand for hits; – = inactive; ? = inconclusive; · = not tested or not shown; ! = not confirmed by another sample.
SMILES,FMDV antiviral,MARV entry inh,HCMV antiviral,Lassa entry inh
CCN(CC)S(=O)(=O)c1ccc(N(C)C)c(NC(=O)C2CCCC2)c1,–,·,–,·
COc1ccccc1CNC(=O)Cn1c(=O)oc2cc(S(=O)(=O)N3CCCC3)ccc21,–,–,-61!,–
Cc1ccc(C)c(C(=O)CSc2nc3ccccc3c(=O)[nH]2)c1,–,–,-66,–
O=C(COc1ccccc1Cl)Nc1nc(-c2ccc(F)cc2)ns1,–,–,–,–
COc1cc2ccccc2cc1C(=O)N(CCN(C)C)c1nc2ccc(C)cc2s1,–,4.47µM,–,?
Cc1cc(C)c(C(=O)/C=C/C=C/c2ccccc2)c(=O)[nH]1,–,–,–,–
C=CCN=c1scc(-c2ccc(F)cc2)n1/N=C/c1ccccn1,–,?,-85.3,?
CCCCN(CCCC)S(=O)(=O)c1ccc(NC(=O)c2ccc([N+](=O)[O-])cc2Cl)cc1,?,?,-78,?
CCCOc1ccc(CSCCNC(=S)Nc2ccccc2)cc1,–,?,–,?
Cc1cccc(N(CC(O)Cn2c3ccccc3c3ccccc32)S(=O)(=O)c2ccc(F)cc2)c1 (stereo not given),?,?,-107.5,?
CCN(CC)S(=O)(=O)c1ccc(N2CCOCC2)c(NC(=O)c2ccccc2F)c1,–,?,-64.6,?
CN(C(=O)c1ccc(NC(=O)Cc2ccccc2)cc1)c1ccccc1,–,–,–,–
COc1ccc(NC(=O)c2oc3ccccc3c2NC(=O)c2cc(OC)c(OC)c(OC)c2)cc1,–,?,–,?
C=CCn1c(SCC(=O)Nc2cccnc2Cl)nnc1-c1ccc(Cl)cc1,?,–,–,–
Cc1c(C(=O)N(C)Cc2ccccc2)sc2nc(-c3ccc(F)cc3)cn12,–,·,-82.0,?
O=C(NC[C@@H]1CCCN2CCCC[C@H]12)c1cnn(-c2nccc(-c3cc4ccccc4o3)n2)c1C1CC1,–,·,·,·
COc1ccccc1C(C(=O)NC1CCCCC1)N(C(=O)c1csnn1)C1CC1 (stereo not given),–,–,–,–
COc1cccc(C(=O)Nc2cccc(C(=O)NCC(C)C)c2)c1,–,–,–,–
COC(=O)[C@@H]1[C@@H](CO)[C@@H]2Cn3c(ccc(Br)c3=O)[C@H]1N2S(=O)(=O)c1cn(C)cn1,·,·,–,·
O=c1n2c(c(O)n1C1CCCCC1)C(c1ccccc1)=Nc1ccccc1C2,–,·,–,·
CCOc1cccc(/C=N/NC(=O)c2cc(C3CC3)[nH]n2)c1O,–,·,-90,·
O=C(CCn1cncn1)NCC1Cc2cc(-c3ccsc3)cc(Cl)c2O1 (stereo not given),–,·,·,·
COc1ccc([C@]23Cc4cc(C#N)ccc4[C@H](O2)C2=C(CC4(CCCCC4)OC2=O)O3)cc1,·,–,·,·
Nc1c(C(=O)N/N=C/c2ccc(Cl)cc2)cnn1-c1ccccc1,–,–,–,?
Cn1c(CSCc2ccc(F)cc2)nnc1SCC(=O)N1CCN(c2ccccc2)CC1,?,?,-68.5,?
SMILES,FMDV antiviral,MARV entry inh,HCMV antiviral,Lassa entry inh
CS(=O)(=O)N1CCC2(CCN(Cc3nccs3)CC2)CC1,–,·,·,·
CCC(c1nnnn1C(C)(C)C)N1CCN(Cc2ccccc2OC)CC1 (stereo not given),–,·,-71.8,·
COc1ccccc1N1CCN(S(=O)(=O)c2cc(C(=O)Nc3ccc(Oc4ccccc4)cc3)ccc2F)CC1,?,·,-67,?
Cn1nc(C(C)(C)C)cc1C(=O)NCc1ccc(N2CCCC2=O)cc1,?,?,-100.1,–
COc1ccc(CCNc2oc(Cc3cccc4ccccc34)nc2C#N)cc1OC,28.2µM,?,–,?
CC(=O)NCCNc1ncnc2ccc(-c3cccc(NS(C)(=O)=O)c3)cc12,–,·,·,·
Cc1cccc(-c2nc(C)c(CCNC(=O)c3cccs3)s2)c1,–,·,–,?
Cc1c(Cl)cccc1NC(=S)NCCc1ccc(S(N)(=O)=O)cc1,–,?,-80,–
COc1ccc(CN(C)CC(=O)Nc2cccc3ccccc23)cc1F,–,?,–,–
O=c1oc2ccccc2c(N2CCCC2)c1[N+](=O)[O-],–,–,-94,–
COc1ccccc1CN1CCC(CNC(=O)c2cnn(-c3ccc(C)c(C)c3)c2C2CCN(C(=O)OC(C)(C)C)CC2)CC1,–,·,?,–
Cn1cc(CN2CCCC(C(=O)Nc3cccc(-n4cccn4)c3)C2)cn1 (stereo not given),–,–,–,–
CCN(CC)c1cc(C)c2cc(NC(=O)c3ccc(OC)c(OC)c3)ccc2n1,–,?,-89.3,?
Cc1ccc(O)c(C(=O)c2cnn(C(=O)COc3ccc(Cl)cc3)c2)c1,–,–,-61,–
CN(C)S(=O)(=O)c1cccc(C(=O)NCC2CCCCC2)c1,–,–,-78,–
CCCCN(CC)CCCNC(=O)Nc1sc2nc3n(c(=O)c2c1C)CCC(C)CC3 (stereo not given),–,10µM,–,·
CCS(=O)(=O)c1ncc(Cl)c(C(=O)NCc2ccccc2)n1,?,?,-100,?
COc1cccc(C(C)(O)c2nc(-c3ccc(Cl)cc3)cs2)c1 (stereo not given),–,·,–,·
Cc1nc2c(-c3ccccc3)c(C)[nH]n2c(=O)c1Cc1ccc(Br)cc1,?,?,-97.4,?
NC(c1ccccc1)c1csc(Nc2cc(Oc3ccccc3)ncn2)n1 (stereo not given),–,·,–,·
O=S(=O)(c1ccc(-c2cnc(C3CC3)o2)cc1)N1CCN(c2ccc(F)cc2)CC1,–,·,-77,7.9µM
CN(C)c1ccc(CNC(=O)Cn2c(-c3cccs3)cc3cc(Cl)ccc32)cc1,–,·,-71.0,–
c1ccc(CCNc2ccnc3cc4ccccc4cc23)cc1,14µM,?,-101,·
O/N=C(\c1ccccn1)C1CC1c1ccccc1 (stereo not given),–,–,-79,?
C=CCCN1[C@@H](Cc2ccccc2)COc2ccccc2S1(=O)=O,·,·,–,?
SMILES,FMDV antiviral,MARV entry inh,HCMV antiviral,Lassa entry inh
O=C1NC[C@H](CCCCN2C[C@@H](Cc3ccccc3)N(Cc3ccccc3)C(=O)C2=O)N(CCC2CCCCC2)C1=O,–,·,–,·
Cc1ccc(-c2c[n+](Cc3ccc(Cl)cc3)c3n2CCC3)cc1,–,–,-79,?
COCCNc1nc(NCCOc2ccccc2)c2sc(-c3ccccc3)cc2n1,?,·,–,·
O=c1c(-c2cc(F)cc(F)c2)nc2cnc(Oc3ccccc3)nc2n1C1CC1,–,·,·,·
CC1=C(C(=O)N2CCN(c3cccc(C)c3C)CC2)C2(CCCCC2)OC1=O,–,–,–,?
O=C(OCC(=O)c1ccc([N+](=O)[O-])cc1)/C(=C/c1ccc(Cl)cc1)NC(=O)c1ccccc1,–,–,-65,–
Oc1ccc2ccccc2c1/C=N/Nc1nnc(-c2ncc[nH]2)c2ccccc12,–,6.51µM,-102.3,?
